# Screens: PubChem, National Center for Advancing Translational Sciences (NCATS)
# Only some compounds are listed: those with a hit (about 19% of all), similar ones and a draw of the others.
# DT40 TDP1 CPT: growth inhibition of DT40 Tdp1-/-;hTDP1 cells with camptothecin (screen for TDP1 inhibitors) | chicken DT40 Tdp1-/-;hTDP1 cells + 20 nM CPT, ATP luminescence, 48 h | Potency, µM (series often up to 46.2 µM), without a hit: at the top dose activity change, negative = growth inhibition, hits mostly inhibitors | hit rate 12% among 420,000 | AID 686979; also: potency is read from the fitted curve at half-maximal effect; nearly all actives have a fitted effect of over 55% in size
#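 Cell growth measured by CellTiter-Glo luminescence after a minimum 48 h, 37 C compound exposure with 20 nM CPT in Tdp1-knockout DT40 cells stably expressing hTDP1, seeded 400/well; qHTS titration format.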
# IL1B secr inh: blocks inflammasome-driven IL-1 beta release; THP-1 LPS/ATP IL-1B secretion, AlphaLISA, 16 h; active compounds read low; activity change, % at 57.5 µM; hit rate 4.7% among 360,000; AID 743279; in the data active = activity change below about -50%; inconclusive = mostly about -30% to -49%
#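 Secreted IL-1B measured by AlphaLISA bead assay after 16 h compound exposure of THP-1 cells; compounds (final up to 57.5 uM) added 1 h before LPS (250 ng/mL) and ATP (1.25 mM) stimulation; lower signal means less secretion.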
# TDP1 cell noCPT: qHTS for Inhibitors of human tyrosyl-DNA phosphodiesterase 1 (TDP1): qHTS in cells in absence of CPT; AID 686978, 2013; Potency, µM (doses to about 46.2 µM), inactives show top-dose activity change, negative = growth inhibition, actives largely listed as inhibitors; hit rate 15% among 420,000; DT40 Tdp1-/- hTDP1 cells, no CPT, ATP luminescence, 48 h; also: potency is read from the fitted curve at half-maximal effect; nearly all actives have a fitted effect of over 55% in size
#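 DT40 Tdp1-/-;hTDP1 cells, no CPT (DMSO vehicle only), 400 cells/well; compounds pin-transferred; ≥48 hr, 37 °C; CellTiter-Glo 30 min RT dark, luminescence read.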
# HT1080 IDH1KD tx: HT-1080 IDH1 knockdown cell toxicity (counter line) | HT-1080 IDH1 knockdown viability, ATP luminescence, 48 h | Potency, µM (series often up to 46.1 µM), inactives show at the highest dose activity, negative = toxicity, usual class: cytotoxic | hit rate 2% among 360,000 | AID 686971;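 also: potency is read from the fitted curve at half-maximal effect; 0% = DMSO wells and -100% = cell-free medium wells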
#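 After a 2 h attachment period, IDH1KD HT-1080 cells took pin-transferred compound for 48 h at 37 °C; ATP-based luminescence after 10 min room-temperature reagent incubation reported viability.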
# HT1080-NT tox: kills 2HG-producing HT-1080-NT fibrosarcoma cells | HT-1080-NT fibrosarcoma viability, CellTiter-Glo ATP luminescence, 48 h | Potency, µM (titrated, usually from 46.1 µM), without a hit: at the highest dose activity, negative = less viability, actives largely listed as cytotoxic | hit rate 1.6% among 360,000;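 also: NT is the 2HG producing partner of a matched IDH1 knockdown line; potency is read from the fitted curve at half-maximal effect; 0% = DMSO-treated cells and -100% = media-only wells without cells; nearly all actives have a fitted effect of over 55% in size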
#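 750 cells/well, RPMI + 5% FBS; 2 h settle, compound pin-transfer, 48 h at 37 degrees C. CellTiter-Glo 10 min RT, luminescence. Normalized to DMSO and media-only wells.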
# * = called active by the depositor; i = inactive; ? = inconclusive; . = no result shown; [ ] = remark or other dose. Unless noted, calls follow the shape of the dose curve; as a rule, active = well fitted curve in the direction sought with a large enough effect; inconclusive = small, poorly fitted or top-dose-only effect, or another doubt; inactive = no such curve, though single readings can be large; an effect the other way counts as inactive or inconclusive. Unless noted, % is scaled to controls: 0 for no effect and ±100 for the full control effect.
SMILES,DT40 TDP1 CPT,IL1B secr inh,TDP1 cell noCPT,HT1080 IDH1KD tx,HT1080-NT tox
CO[C@H]1C[C@H](O[C@@H]2/C(C)=C/C[C@@H]3C[C@@H](C[C@]4(CC[C@H](C)[C@@H](C5CCCCC5)O4)O3)OC(=O)[C@@H]3C=C(C)/C(=N/O)[C@H]4OC/C(=C\C=C\[C@@H]2C)[C@]43O)O[C@@H](C)[C@@H]1O,-16.6%,.,-8.9%,.,.
CNc1cc[n+](C)c2ccccc12,-2.3%,.,-20.0%,.,.
Nc1ccc(Cl)cc1/C(=N/O)c1ccccc1,-0.8%,-11.4,-15.8%,-1.7%,-17.2%
COc1cc(NC(=O)c2cc(C)on2)cc(C(=O)Nc2cccc(C(F)(F)F)c2)c1,?,-17.3,?,?,?
Cc1ccccc1OCc1nc2ccccc2c(=O)n1/N=C/c1cn[nH]c1-c1ccc(Br)cc1,?,-23.1,?,-2.7%,-2.5%
CSCCC(=O)N1CCN(CC(=O)N2CCCC2)CC1,5.8%,13.4,-10.2%,12.5%,4.9%
COCCn1c(SCC(=O)N(C(C)C)C(C)C)nnc1-c1cc2ccccc2cc1O,?,15.1,20.6µM*,0.4%,2.2%
COc1ccccc1C(=O)NC(=S)Nc1ccc(Cc2ccncc2)cc1,?,28.5,18.4µM*,-4.1%,-9.6%
CC1CCCc2sc3ncn(N)c(=N)c3c21 (centres undefined),4.3%,26.0,?,-0.2%,-4.2%
CC(C)C[C@@H](COCc1cccc(Cl)c1)N1CCN(C(=O)c2cccc(C(F)(F)F)c2)CCC1=O,?,?,16.4µM*,?,?
Cc1c(C(=O)NC2CCCc3ccccc32)oc2ccc(S(=O)(=O)N3CCCCC3)cc12 (centres undefined),0.259µM*,22.6,?,11.8%,-2.1%
COc1ccc(-c2cc(-c3ccc(OC)c(OC)c3)n[nH]2)c(O)c1,25.9µM*,-7.0,20.6µM*,?,-4.7%
Cc1ccc2c(c1)c1nc3ccccc3nc1n2CCN1CCOCC1,?,-58.3*,18.4µM*,-14.6%,-13.2%
CC(C)c1ccc(NC(=O)C2C3C=CC4(CN(CCCN5CCOCC5)C(=O)C24)O3)cc1 (centres undefined),-3.5%,8.8,-6.0%,5.0%,1.1%
CCn1c(=O)c(C(=O)Nc2ccccc2)c(O)c2ccccc21,?,15.8,?,0.0%,-1.7%
Cc1ccc(NC(=S)NCc2ccc(Cl)cc2)c(OC(F)F)c1,?,i,?,-10.6%,1.3%
CCc1ccccc1N(CC)C(=O)c1cn(C)c(=O)c2cc(OC)c(OC)cc12,-11.6%,0.4,?,-0.5%,1.9%
O=C(Nc1ccccc1)N1CCc2scc[n+]2-c2ccccc21,5.8µM*,?,11.6µM*,2.0%,-1.6%
COc1ccc(C(=O)Nc2ccnn2C2CCN(C(=O)c3cccnc3)CC2)cc1,-15.3%,-6.0,-28.4%,-0.9%,-0.2%
COc1ccc(C(=O)NCC(=O)OCC(=O)N2CCc3ccccc32)cc1,1.6%,35.2,2.0%,16.2%,3.6%
CCN1CCCC1CNC(=O)c1cnn(-c2nccc(-c3cccs3)n2)c1C1CC1 (centres undefined),6.3%[9.04 µM],.,-12.5%,.,.
Cc1cc(N2CCN(c3cccc(C)c3C)CC2)n2nc(C)c(-c3ccc(Cl)cc3)c2n1,-9.3%,.,0.5%,.,.
CC(=O)N1CCN(CC(=O)Nc2ccc([N+](=O)[O-])cc2Br)CC1,8.5%,85.9,-4.1%,-25.6%,-19.6%
O=C(Nc1ccccc1)C(=O)Nc1ccccn1,-5.5%,11.4,-22.2%,-15.9%,-4.1%
COC(c1ccc2c(c1)CN(C(=O)Cn1nc(C)c3ccccc3c1=O)CCO2)C1CCCCC1 (centres undefined),-2.1%[9.04 µM],.,-17.4%,.,.
SMILES,DT40 TDP1 CPT,IL1B secr inh,TDP1 cell noCPT,HT1080 IDH1KD tx,HT1080-NT tox
Cc1ccc(Cl)cc1N1CCN(C(=O)c2cccn2-c2nnc(N3CCCCC3)s2)CC1,18.4µM*,.,13µM*,.,.
CC(=O)N1c2ccc(S(=O)(=O)N3CCC(C(=O)Nc4cccc(C)c4C)CC3)cc2CC1C (centres undefined),?,-1.3,-18.3%,8.2%,0.0%
Cc1c(C(=O)NCc2cccc(C(F)(F)F)c2)sc(=O)n1Cc1ccc(S(=O)(=O)N(C)C)cc1,20.6µM*,?,?,-27.3%,-7.1%
Cc1cccc(C(=O)N(Cc2nc3ccccc3c(=O)[nH]2)C2CCCC2)c1,?,-18.8,25.9µM*,-22.8%,-19.2%
Fc1cccc2sc(Nc3nc4c(F)cccc4s3)nc12,?,17.5,13µM*,-8.5%,-6.5%
CCCn1cc(S(=O)(=O)c2ccccc2)c(=O)c2cc(CC)ccc21,6.3%,-50.2*,5.4%,6.2%,12.6%
CCCCN(C)CCNC(=O)c1ccc(Cn2c(=S)[nH]c3ccc(Br)cc3c2=O)cc1,25.9µM*,0.0,?,14.6µM*,20.6µM*
COc1ccc([C@@H]2C[C@H]3[C@@H](CN2S(=O)(=O)c2ccccc2)C(=O)C[C@@H](c2ccc(OC)cc2)N3S(=O)(=O)c2ccccc2)cc1,-15.4%,8.7,3.2%,0.1%,7.7%
Cc1cccc(-n2c(SCC(=O)NCc3ccco3)nc3ccccc3c2=O)c1,10.3µM*,?,?,?,-22.0%
O=C(Nc1nc(-c2ccccc2)cs1)c1ccc2c(c1)S(=O)(=O)c1ccccc1C2=O,?,4.8,?,-2.4%,-2.8%
Cc1n[nH]c(C)c1S(=O)(=O)N1CCN(S(=O)(=O)c2ccccc2C#N)CC1,0.6%,-17.5,3.4%,3.4%,-2.2%
COc1cccc(Nc2ncc3nc(-c4cc(F)cc(F)c4)c(=O)n(CCC#N)c3n2)c1,11.6µM*,.,16.4µM*,.,.
CCOC(=O)N1CCN(C(=O)CNC2CCCCCCC2)CC1,4.1%,-6.2,6.2%,0.5%,-15.3%
COc1ccccc1NS(=O)(=O)c1cccs1,16.1%,15.0,-8.2%,-1.0%,10.3%
COc1ccccc1NS(=O)(=O)c1ccc(-c2cc(C)no2)s1,7.31µM*,56.4,7.31µM*,?,?
COc1cc2[nH]c(=O)n(CCC(=O)N3CCN(c4ccc(Cl)cc4)CC3)c(=O)c2cc1OC,-21.4%,.,-24.8%,.,.
c1ccc(CSc2nccc(-c3ccco3)n2)cc1,-27.6%,16.0,?,9.3%,14.9%
